This is part of a sample that, as a whole, favours compounds with a hit. Of some 83,000 tested, about 20% had one in any assay.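 Note: values are percent growth. 100 is the growth of untreated cells, values between 100 and 0 indicate rising inhibition; between -100 and 0 indicates cell death.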 Active and inactive are the calls of the source. The calls were made as follows: active = growth percent below 10; inactive = the rest.

For the experiment, the system named is OVCAR-3 ovarian. As to the kind of experiment: NCI-60 one-dose screen, 48 h (100 = growth as untreated, 0 = no growth, -100 = all killed). Conditions: 10 µM unless noted.
As for `COc1cc2c(cc1O)CC[C@@H]1[C@@H]2CC[C@]2(C)[C@@H](NCCN(C)C)CC[C@@H]12`, the growth is -88.3% (active).

Consider `COc1cccc2c1C(=O)c1c(O)c3c(c(O)c1C2=O)C[C@](O)(C(=O)CO)C[C@H]3O[C@@H]1C[C@@H](NC(=O)CCCN(C)C2(c3ccc(F)cc3)CC3CCC2C3)[C@H](O)[C@@H](C)O1` (stereo partly drawn), for which the growth was -84.8% (active).

`O=c1cc(CSc2nnc(SCc3cc(=O)oc4c3ccc3ccccc34)o2)c2ccc3ccccc3c2o1`: the growth was 105% (inactive).

Take `COc1cc2c(cc1O)CC[C@@H]1[C@@H]2CC[C@]2(C)[C@@H](OCCN(C)C)CC[C@@H]12`: the growth was 12.5% (inactive).

For the compound `COc1ccc(-c2nnc(SCC(=O)c3ccc(Cl)cc3)o2)cc1`, the growth was 103% (inactive).

As for `NC(=NCCCOc1ccc(Cl)cc1)Nc1ccc(C(F)(F)F)cc1`, the growth is 58.3% (inactive).

`CCCCC[C@H]1C/C=C2/C(=O)C=C[C@@H]2C/C=C\CCCC(=O)O1`: the growth was -58.8% (active).

For the compound `CNC(=O)c1cc(Oc2ccc(NC(=O)Nc3ccc(Cl)c(OC(F)(F)F)c3)c(F)c2)ccn1`, the growth is 39.8% (inactive).

On to `COc1ccc2c(c1)C(=O)/C(=C/c1cccnc1)CC2`, for which the growth was 98.6% (inactive).

With `COc1cccc(-c2nc(SCC(=O)Nc3ccc(C(=O)/C=C/c4ccc(OC)c(OC)c4)cc3)[nH]c(=O)c2C#N)c1`, the growth is 83.6% (inactive).

For the compound `CCCn1c(=O)[nH]c(N)c([C@H]2c3ccccc3Oc3[nH]c(=O)n(CCC)c(=O)c32)c1=O`, the growth was 13.8% (inactive).

In the case of `C=C1C(=O)O[C@H]2[C@H]1CC/C(COC(=O)NCc1ccc(OC)c(OC)c1)=C\CC[C@@]1(C)O[C@@H]21`, the growth is 19.9% (inactive).

Turning to `N#CN1CC[C@H](C(=O)Nc2cc3cc(C(N)=O)ccc3cn2)C1`, the growth is -14.4% (active).

For the compound `O=C1c2c(O)cc(O)cc2-c2c(-c3ccc(O)cc3)oc3cc(O)cc1c23`, the growth is 44% (inactive).

In the case of `O=C1/C(=C/c2ccccc2O)N=C2SCCCN12`, the growth was 92.9% (inactive).

In the case of `COc1ccc(CN2c3ccccc3Sc3ccccc32)c(C(F)(F)F)c1`, the growth was 5.59% (active).

As to `COc1ccc(-c2nc(SCC(=O)Nc3ccc(C(=O)/C=C/c4ccc(Cl)cc4)cc3)[nH]c(=O)c2C#N)cc1`, the growth is 101% (inactive).

On to `COc1ccc2c(c1)CC/C(=C\c1cncc(Br)c1)C2=O`, for which the growth is 95.9% (inactive).

Take `COc1ccc2c(c1)C(=O)/C(=C/c1ccccn1)CC2`: the growth is 62.1% (inactive).

`Cc1nc(Nc2ccc(F)c(Cl)c2)sc1C(=O)O`: the growth is 23% (inactive).

With `CCOC(=O)c1sc(Nc2ccc(Cl)cc2)nc1C`, the growth is 27.4% (inactive).

For the compound `CC(=O)c1cc(C(=O)c2ccc3c(c2)Sc2ccccc2N3)n2ccccc12`, the growth was -16.8% (active).

Regarding `CC(=O)O[C@H]1C(=O)[C@@]2(C)[C@H]([C@H](OC(=O)c3ccccc3)[C@]3(O)C[C@H](OC(=O)[C@H](OC(=O)CCC(=O)OC4CCC(S/N=C(N)/N=C(\N)N(C)C)CC4)[C@@H](NC(=O)c4ccccc4)c4ccccc4)C(C)=C1C3(C)C)[C@]1(OC(C)=O)CO[C@@H]1C[C@@H]2O` (stereo partly drawn), the growth is 10.2% (inactive).

`CC(=O)OC[C@H]1O[C@H](OC(C)=O)[C@H](NC(=O)/C=C/CCl)[C@@H](OC(C)=O)[C@@H]1OC(C)=O`: the growth was 30.6% (inactive).

For the compound `COc1cc(-c2nc(C(=O)NCC(=O)NO)nn2-c2ccc(Cl)cc2)cc(OC)c1OC`, the growth was 103% (inactive).

On to `C=C1C(=O)O[C@H]2[C@H]1CC/C(COC(=O)NCCc1ccc(OC)c(OC)c1)=C\CC[C@@]1(C)O[C@@H]21`, for which the growth was 25.8% (inactive).

As for `CC/C=C\C[C@H](O)C/C=C1/C(=O)C=C[C@@]1(C)C/C=C\CCCC(=O)OC`, the growth was 114% (inactive).

Regarding `Cc1ccc2oc(=O)cc(C3c4ccc([nH]4)C(c4cc(=O)oc5ccc(C)cc45)c4ccc([nH]4)C(c4cc(=O)oc5ccc(C)cc45)c4ccc([nH]4)C(c4cc(=O)oc5ccc(C)cc45)c4ccc3[nH]4)c2c1` (stereo not drawn), the growth was -65% (active).

In the case of `COc1cccc2c1C(=O)c1c(O)c3c(c(O)c1C2=O)C[C@](O)(C(=O)CO)C[C@H]3O[C@@H]1C[C@@H](NC(=O)CCCCCN(C)C2(c3ccc(F)cc3)CC3CCC2C3)[C@H](O)[C@@H](C)O1` (stereo partly drawn), the growth was 5.02% (active).

As to `NC(=NCCCC1(c2ccccc2)CCCC1)Nc1ccc(Cl)cc1`, the growth is 60.8% (inactive).

With `CCC#CC[C@H](O)C/C=C1/C(=O)C=C[C@@H]1C/C=C\CCCC(=O)OC`, the growth was 12.5% (inactive).

On to `O=c1oc2c(C(F)(F)F)cccc2cc1-c1csc(Nc2ccc(OCCF)cc2)n1`, for which the growth was -21.4% (active).

Turning to `CNC(=O)c1cc(Oc2ccc(NC(=O)Nc3ccc(Cl)c(SC)c3)c(F)c2)ccn1`, the growth is 61.2% (inactive).

For `c1ccc2[nH]c(-c3ccc(Nc4nc(N5CCCC5)nc5[nH]ncc45)cc3)nc2c1`, the growth is -53.1% (active).

On to `CC/C=C\C/C=C\C[C@H]1C/C=C2/C(=O)C=C[C@@H]2C/C=C\CCC(=O)O1`, for which the growth is 2.66% (active).

For `COc1ccc(CN2c3ccccc3Sc3ccccc32)cc1O`, the growth is 7.47% (active).

Turning to `CCOc1ccc(-n2nc(C(=O)Nc3cc(OC)c(OC)c(OC)c3)nc2-c2cc(OC)c(OC)c(OC)c2)cc1`, the growth was 86.9% (inactive).

In the case of `CC/C=C\C[C@H]1C/C=C2/C(=O)C=C[C@H]2C/C=C\CCCC(=O)O1`, the growth is 6.53% (active).
